# Laboratory results as given in publication PMC8384837, “Expanding the binding specificity for RNA recognition by a PUF domain”.
# Positions count from the first letter of the chain named.
# How the values were obtained:
# Test in all cases: yeast three-hybrid, YBZ-1, SC-Leu-His + 0.5 mM 3-AT, 4 days
# Conditions in all cases: tags: N-Gal4 AD-HA kept; label: inside an RPR1-promoter hybrid RNA with tandem MS2 sites; ssRNA
# [1] = molecular target: PUM1 PUF domain R4-PYV (Homo sapiens, UniProt Q14671 828-1176, N971P;H972Y;Q975V)
# How it was run: (§1)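 Each repeat of the Pumilio-1 PUF domain was randomized at its three base-contacting residues, and these libraries were co-expressed from a centromeric plasmid with matching RNA elements in strain YBZ-1. After four days on SC-Leu (input) or SC-Leu-His + 0.5 mM 3-AT (selection), the repeat regions were PCR-amplified and Illumina-sequenced. The interaction score compares variant frequency between input and selection as a log change, computed in log2 with a pseudocount of 1 for absent variants.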
# [2] = molecular target: PUM1 PUF domain R4-EHF (Homo sapiens, UniProt Q14671 828-1176, N971E;Q975F)
# How it was run: as §1
# [3] = molecular target: PUM1 PUF domain R4-PFC (Homo sapiens, UniProt Q14671 828-1176, N971P;H972F;Q975C)
# How it was run: as §1
# [4] = molecular target: PUM1 PUF domain R4-NRG (Homo sapiens, UniProt Q14671 828-1176, H972R;Q975G)
# How it was run: as §1
# [5] = molecular target: PUM1 PUF domain R7-RRE (Homo sapiens, UniProt Q14671 828-1176, S1079R;N1080R)
# How it was run: as §1
# [6] = molecular target: PUM1 PUF domain R7-RWP (Homo sapiens, UniProt Q14671 828-1176, S1079R;N1080W;E1083P)
# How it was run: as §1
# [7] = molecular target: PUM1 PUF domain R8-RFQ (Homo sapiens, UniProt Q14671 828-1176, N1122R;Y1123F)
# How it was run: as §1
# [8] = molecular target: PUM1 PUF domain R3-DYA (Homo sapiens, UniProt Q14671 828-1176, C935D;R936Y;Q939A)
# How it was run: as §1
# [9] = molecular target: PUM1 PUF domain R5-KDR (Homo sapiens, UniProt Q14671 828-1176, C1007K;R1008D;Q1011R)
# How it was run: as §1
# [10] = molecular target: PUM1 PUF domain R5-KRL (Homo sapiens, UniProt Q14671 828-1176, C1007K;Q1011L)
# How it was run: as §1
# [11] = molecular target: PUM1 PUF domain R5-RMD (Homo sapiens, UniProt Q14671 828-1176, C1007R;R1008M;Q1011D)
# How it was run: as §1
# [12] = molecular target: PUM1 PUF domain R5-KSG (Homo sapiens, UniProt Q14671 828-1176, C1007K;R1008S;Q1011G)
# How it was run: as §1
# [13] = molecular target: PUM1 PUF domain R5-RRY (Homo sapiens, UniProt Q14671 828-1176, C1007R;Q1011Y)
# How it was run: as §1
# [14] = molecular target: PUM1 PUF domain R8-KRS (Homo sapiens, UniProt Q14671 828-1176, N1122K;Y1123R;Q1126S)
# How it was run: as §1
# [15] = molecular target: T1, PUM1 PUF domain R6-QWR (Homo sapiens, UniProt Q14671 828-1176, N1043Q;Y1044W;Q1047R)
# T1 sequence: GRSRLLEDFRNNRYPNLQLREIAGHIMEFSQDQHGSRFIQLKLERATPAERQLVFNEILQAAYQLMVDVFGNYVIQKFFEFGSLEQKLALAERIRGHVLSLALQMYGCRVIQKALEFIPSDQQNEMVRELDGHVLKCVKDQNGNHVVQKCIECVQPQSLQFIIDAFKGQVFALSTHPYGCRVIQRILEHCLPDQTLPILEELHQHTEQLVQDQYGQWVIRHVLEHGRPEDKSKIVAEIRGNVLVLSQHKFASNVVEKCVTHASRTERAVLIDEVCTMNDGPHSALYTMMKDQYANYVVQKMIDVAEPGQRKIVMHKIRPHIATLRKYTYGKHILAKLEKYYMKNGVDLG
# How it was run: as §1
# [16] = molecular target: PUM1 PUF domain R2-PYE (Homo sapiens, UniProt Q14671 828-1176, N899P;Q903E)
# How it was run: as §1
# [17] = molecular target: T2, PUM1 PUF domain R6-VYC (Homo sapiens, UniProt Q14671 828-1176, N1043V;Q1047C)
# T2 sequence: T1 sequence with Q216V, W217Y, R220C
# How it was run: as §1
# [18] = molecular target: T3, PUM1 PUF domain R6-DFQ (Homo sapiens, UniProt Q14671 828-1176, N1043D;Y1044F)
# T3 sequence: T1 sequence with Q216D, W217F, R220Q
# How it was run: as §1
# [19] = molecular target: T4, PUM1 PUF domain R6-QHR (Homo sapiens, UniProt Q14671 828-1176, N1043Q;Y1044H;Q1047R)
# T4 sequence: T1 sequence with W217H
# How it was run: as §1
# [20] = molecular target: T5, PUM1 PUF domain R6-FWK (Homo sapiens, UniProt Q14671 828-1176, N1043F;Y1044W;Q1047K)
# T5 sequence: T1 sequence with Q216F, R220K
# How it was run: as §1
sequence,measurement,setting,value
GGCUAGAACUAGUGGAUCCCCCGGCGCCCGGCGGCUCGAGCCCGGGUAAGUGUAUAUAGUCUGCAUGCCGCCGGGCGCCAUGCCUGCAGGUCGACUCUAGAAAACAUG,binding signal,[1],7.86 log2 enrichment (interaction score)
same,binding signal,[2],5.95 log2 enrichment (interaction score)
same,binding signal,[3],7.01 log2 enrichment (interaction score)
same,binding signal,[4],2.73 log2 enrichment (interaction score)
GGCUAGAACUAGUGGAUCCCCCGGCGCCCGGCGGCUCGAGCCCGGGUAAGUCUAAAUAGUCUGCAUGCCGCCGGGCGCCAUGCCUGCAGGUCGACUCUAGAAAACAUG,binding signal,[5],3.75 log2 enrichment (interaction score)
same,binding signal,[6],4.98 log2 enrichment (interaction score)
GGCUAGAACUAGUGGAUCCCCCGGCGCCCGGCGGCUCGAGCCCGGGUAAGUGUACAUAGUCUGCAUGCCGCCGGGCGCCAUGCCUGCAGGUCGACUCUAGAAAACAUG,binding signal,[1],6.43 log2 enrichment (interaction score)
same,binding signal,[3],5.29 log2 enrichment (interaction score)
same,binding signal,[4],0.43 log2 enrichment (interaction score)
GGCUAGAACUAGUGGAUCCCCCGGCGCCCGGCGGCUCGAGCCCGGGUAAGGGUAAAUAGUCUGCAUGCCGCCGGGCGCCAUGCCUGCAGGUCGACUCUAGAAAACAUG,binding signal,[7],2.44 log2 enrichment (interaction score)
GGCUAGAACUAGUGGAUCCCCCGGCGCCCGGCGGCUCGAGCCCGGGUAAGUGUAAGUAGUCUGCAUGCCGCCGGGCGCCAUGCCUGCAGGUCGACUCUAGAAAACAUG,binding signal,[8],1.16 log2 enrichment (interaction score)
GGCUAGAACUAGUGGAUCCCCCGGCGCCCGGCGGCUCGAGCCCGGGUAAGUGUCAAUAGUCUGCAUGCCGCCGGGCGCCAUGCCUGCAGGUCGACUCUAGAAAACAUG,binding signal,[9],4.77 log2 enrichment (interaction score)
same,binding signal,[10],3.16 log2 enrichment (interaction score)
same,binding signal,[11],4.23 log2 enrichment (interaction score)
same,binding signal,[12],3.24 log2 enrichment (interaction score)
same,binding signal,[13],4.32 log2 enrichment (interaction score)
GGCUAGAACUAGUGGAUCCCCCGGCGCCCGGCGGCUCGAGCCCGGGUAAGCGUAAAUAGUCUGCAUGCCGCCGGGCGCCAUGCCUGCAGGUCGACUCUAGAAAACAUG,binding signal,[7],5.63 log2 enrichment (interaction score)
same,binding signal,[14],3.28 log2 enrichment (interaction score)
GGCUAGAACUAGUGGAUCCCCCGGCGCCCGGCGGCUCGAGCCCGGGUAAGUGCAAAUAGUCUGCAUGCCGCCGGGCGCCAUGCCUGCAGGUCGACUCUAGAAAACAUG,binding signal,[15],2.4 log2 enrichment (interaction score)
GGCUAGAACUAGUGGAUCCCCCGGCGCCCGGCGGCUCGAGCCCGGGUAAGUGUGAAUAGUCUGCAUGCCGCCGGGCGCCAUGCCUGCAGGUCGACUCUAGAAAACAUG,binding signal,[10],0.47 log2 enrichment (interaction score)
GGCUAGAACUAGUGGAUCCCCCGGCGCCCGGCGGCUCGAGCCCGGGUAAGUGUUAAUAGUCUGCAUGCCGCCGGGCGCCAUGCCUGCAGGUCGACUCUAGAAAACAUG,binding signal,[9],2.77 log2 enrichment (interaction score)
same,binding signal,[10],3 log2 enrichment (interaction score)
same,binding signal,[12],2.98 log2 enrichment (interaction score)
same,binding signal,[13],3.28 log2 enrichment (interaction score)
GGCUAGAACUAGUGGAUCCCCCGGCGCCCGGCGGCUCGAGCCCGGGUAAGUGUAAAAAGUCUGCAUGCCGCCGGGCGCCAUGCCUGCAGGUCGACUCUAGAAAACAUG,binding signal,[16],5.7 log2 enrichment (interaction score)
GGCUAGAACUAGUGGAUCCCCCGGCGCCCGGCGGCUCGAGCCCGGGUAAGUGAAAAUAGUCUGCAUGCCGCCGGGCGCCAUGCCUGCAGGUCGACUCUAGAAAACAUG,binding signal,[17],6.26 log2 enrichment (interaction score)
GGCUAGAACUAGUGGAUCCCCCGGCGCCCGGCGGCUCGAGCCCGGGUAAGUGUAAAUAGUCUGCAUGCCGCCGGGCGCCAUGCCUGCAGGUCGACUCUAGAAAACAUG,binding signal,[7],2.11 log2 enrichment (interaction score)
same,binding signal,[8],5.02 log2 enrichment (interaction score)
same,binding signal,[1],5.22 log2 enrichment (interaction score)
same,binding signal,[10],1.09 log2 enrichment (interaction score)
same,binding signal,[18],8.15 log2 enrichment (interaction score)
same,binding signal,[3],7.66 log2 enrichment (interaction score)
same,binding signal,[13],1.18 log2 enrichment (interaction score)
same,binding signal,[19],6.41 log2 enrichment (interaction score)
same,binding signal,[4],3.35 log2 enrichment (interaction score)
same,binding signal,[20],2.07 log2 enrichment (interaction score)
same,binding signal,[15],2.53 log2 enrichment (interaction score)
same,binding signal,[14],1.29 log2 enrichment (interaction score)
